Records with an inconclusive call do not appear. Values without a mark were called inactive. Calls come from the whole dose curve; as a rule, active = well fitted cell-killing curve with a large enough effect in the repeat runs; inconclusive = weak or mixed curves, or effect the other way; inactive = no such curve, though single readings can be large or run the other way.
% is set by controls: 0 for no effect and ±100 for the full control effect.

The nature of the test: qHTS assay to identify small molecule antagonists of the retinoid-related orphan receptor gamma (ROR-gamma) signaling pathway - cell viability counter screen (AID 1159520). Note: nearly all actives have a fitted effect of over 50% in size. As to conditions: Tet-on RORgamma CHO cells viability, ATP luminescence, 16 h; series mostly up to 92.4 µM; activity, negative = cytotoxicity: at the top concentration. An excerpt: U.S. Tox21 Program National Center for Advancing Translational Sciences [NCATS] NIH Chemical Genomics Center [NCGC] U.S. Environmental Protection Agency [EPA] National Institutes of Environmental Health Sciences [NIEHS] National Toxicology Program [NTP] U.S. Food and Drug Administration [FDA] Tox21 Assay Overview: Nuclear steroid hormone receptors are involved in many biological processes including inflammatory responses, cell proliferation, and apoptosis. Environmental factors or compounds disrupting these nuclear receptor pathways and gene expression may promote susceptibility to immunotoxicants and autoimmune diseases. One important group of these expression factors are the retinoid-related orphan receptors. To assess compounds that may interfere with the retinoid-related orphan receptor gamma (ROR-gamma) transcription factor, a cell-based luciferase assay was used. The CHO cell-based assay utilizes a TET-inducible ROR expression factor and ROR response element-LUC reporter gene. Reporter gene activity was induced using Doxycycline Hyclate and measured after 16 hr incubation. Tet-on ROR gamma CHO cells were used to screen against the Tox21 10K compound library for cytotoxicity by measuring the viability of the cells based on the quantitation of the ATP.
Tox21 Assay Protocol Summary: Tet-on ROR gamma CHO cells were dispensed at 1,000 cells in 4 uL of culture medium per well into white wall/solid bottom 1536-well plates using a Multidrop Combi (Thermo Scientific, Waltham, MA) dispenser. Following incubation at 37 C and 5% CO2 for 4 hr, 23 nL of compounds dissolved in DMSO, positive controls or DMSO only were transferred by a Pintool station (Kalypsys, San Diego, CA) and after 2 hr incubation at 37 C, one ul of 1 uM (final concentration) of Doxycycline Hyclate was added to all the wells by using a Flying Reagent Dispenser (FRD) (Aurora Discovery, San Diego, CA). After 16 hr incubation at 37 C and 5% CO2, 5 uL of CellTiter-Glo reagent (Promega Corporation, Madison, WI) was added to each assay plate using FRD. After 30 min incubation at room temperature, luminescence was quantified on a ViewLux plate reader (Perkin Elmer, Waltham, MA).
Consider `COc1ccc(OC)c(NC(=O)CC(C)=O)c1`, for which the “activity, negative = cytotoxicity” value is 3.45%. Next, `Nc1c(NC/C=C\COc2cc(CN3CCCCC3)ccn2)c(=O)c1=O`: 0% [at 19 µM]; `C[C@H](CCC(=O)NCC(=O)O)[C@H]1CC[C@H]2[C@@H]3[C@H](O)C[C@@H]4C[C@H](O)CC[C@]4(C)[C@H]3C[C@H](O)[C@]12C`: 9.79%. In the case of `Cc1ccccc1C`, the “activity, negative = cytotoxicity” value is -2.49%. As for `Nc1ccc(S(=O)(=O)Nc2ccccn2)cc1`, the “activity, negative = cytotoxicity” value is 2.17% [at 42.5 µM]. Take `NC(=O)NNC(N)=O`: the “activity, negative = cytotoxicity” value was -9.73%. On to `COc1cc(C=O)ccc1OC(=O)C(C)C`, for which the “activity, negative = cytotoxicity” value was 4.65%.

With `CN[C@@H]1[C@H](O)[C@H](NC)[C@H]2O[C@@]3(O)C(=O)C[C@@H](C)O[C@H]3O[C@@H]2[C@H]1O`, the “activity, negative = cytotoxicity” value was -2.99% [at 42.5 µM].

In the case of `CO[Si](CCCCl)(OC)OC`, the “activity, negative = cytotoxicity” value is 6.91%. For `CN(C1CCCCC1)S(=O)(=O)c1ccccc1N`, the “activity, negative = cytotoxicity” value is 6.24%. Consider `CCCCCC1Nc2cc(C(F)(F)F)c(S(N)(=O)=O)cc2S(=O)(=O)N1` (stereo not given), for which the “activity, negative = cytotoxicity” value is 0.246% [at 42.5 µM]. As for `CCCO`, the “activity, negative = cytotoxicity” value is -0.0852%. With `CCCCC/C=C/CC(=O)OC`, the “activity, negative = cytotoxicity” value is 4.63%. Under `CCCCCCCCCCCCC` stands 1.43%. As for `Nc1nc(=O)n([C@@H]2O[C@H](CO)[C@@H](O)[C@@H]2F)cc1I`, the “activity, negative = cytotoxicity” value is 7.81% [at 42.5 µM]. Next, `COC(=O)CCC(=O)O`: -13.2%; `O=[Si]=O`: 4.45%. As for `C=CC(C)(O)CC/C=C(\C)CC` (stereo not given), the “activity, negative = cytotoxicity” value was -0.0219%. As to `Cc1ncc([N+](=O)[O-])n1CC(O)CCl` (stereo not given), the “activity, negative = cytotoxicity” value is 2.34% [at 42.5 µM].

`CCCCCC1CCCC(=O)O1` (stereo not given): the “activity, negative = cytotoxicity” value was 6.12%. Next, `O=C(O)C(=O)Nc1cccc(-c2nn[nH]n2)c1`: 0.374% [at 42.5 µM]. Consider `Cc1ccccc1OCC1CO1` (stereo not given), for which the “activity, negative = cytotoxicity” value was -7.28%. Under `CC(CC(=O)O)CC(C)(C)C` (stereo not given) stands -8.85%; under `Cc1ccccc1N1CCN(CCc2nnc3n2CCCC3)CC1`, 2.66% [at 42.5 µM]. Under `c1ccc(CNc2ncnc3nc[nH]c23)cc1` stands -0.377%; under `CCOC(=O)CC#N`, -0.625%; under `CCOC(=O)C(C)(C)C`, -0.225%. Next, `CC(C)c1ccccc1O`: 2.01%; `N#CCCOCCOCCC#N`: -12.1%.

Turning to `Cc1cc(O)c2c(c1)C(=O)c1cccc(O)c1C2=O`, the “activity, negative = cytotoxicity” value was 0.699% [at 42.5 µM]. Next, `CCCCC(CC)COC(=O)c1ccccc1` (stereo not given): 7.51%; `CO[Si](CCCS)(OC)OC`: 6.18%. For the compound `CCOC(=O)CC(CC(=O)OCC)(OC(C)=O)C(=O)OCC`, the “activity, negative = cytotoxicity” value was -4.66%. Turning to `CC(=O)c1ccc2c(c1)CCCC2`, the “activity, negative = cytotoxicity” value was -4.08%. `CC(C)(C)c1ccc(C=O)cc1`: the “activity, negative = cytotoxicity” value was 2.43%. For the compound `COC(/C=C(\C)CCC=C(C)C)OC`, the “activity, negative = cytotoxicity” value was 2.42%. Under `Cc1cc(C)cc([N+](=O)[O-])c1` stands -1.77%; under `CC(=O)/C=C/c1ccco1`, 4.24%. As for `CCC(O)C(C)(C)C` (stereo not given), the “activity, negative = cytotoxicity” value is 5.69%. As for `CC(=O)OC(C)c1ccccc1` (stereo not given), the “activity, negative = cytotoxicity” value is 10.6%.

(Values after PubChem BioAssay (Tox21).)
